Screening results as filed in PubChem.
PPARg SRC3 recr: promotes SRC-3 coactivator recruitment by human PPARgamma; actives 0.26% (n = 200,000); biochemical PPARgamma/SRC-3 coactivator recruitment assay; activation, % at 8 µM; in the data active = activation above about 23%;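 note: 0% = DMSO and 100% = reference agonist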
Target sequence (P37231 whole entry, looked up): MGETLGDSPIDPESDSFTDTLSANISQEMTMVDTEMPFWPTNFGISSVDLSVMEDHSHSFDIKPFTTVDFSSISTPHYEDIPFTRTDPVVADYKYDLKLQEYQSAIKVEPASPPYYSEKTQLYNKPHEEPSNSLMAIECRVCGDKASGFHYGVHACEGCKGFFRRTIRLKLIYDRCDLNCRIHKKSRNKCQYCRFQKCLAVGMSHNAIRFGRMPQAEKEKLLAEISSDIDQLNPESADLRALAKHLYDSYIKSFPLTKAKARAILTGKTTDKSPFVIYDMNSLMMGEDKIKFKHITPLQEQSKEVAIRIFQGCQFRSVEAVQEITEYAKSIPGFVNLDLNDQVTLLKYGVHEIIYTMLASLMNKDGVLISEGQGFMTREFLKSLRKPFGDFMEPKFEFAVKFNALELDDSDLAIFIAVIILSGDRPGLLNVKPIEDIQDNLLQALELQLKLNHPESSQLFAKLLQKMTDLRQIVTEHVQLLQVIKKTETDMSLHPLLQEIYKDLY
PPARg SRC-1 ag: PPARgamma-driven SRC-1 recruitment agonism | AID 631 | PPARgamma-SRC-1 coactivator recruitment biochemical assay | actives 0.41% (n = 200,000) | activation, % at 8 µM | P37231; in the data active = activation above about 19%;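 note: 0% = DMSO and 100% = reference agonist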
SRC1 TRFRET art: TR-FRET artefact, counter-screen to PPARgamma/SRC-1 agonist assay; AID 1051; actives 0.34% (n = 99,000); TR-FRET ratio at 8 µM; TR-FRET detection artefact counter-screen, emission ratio; hits give high values; in the data active = TR-FRET ratio above about 2300
SRC3 TRFRET art: counter-screen for PPARgamma SRC-3 recruitment agonists: TR-FRET artefact; PPARgamma/SRC-3 format; hits give high values; actives 0.39% (n = 99,000); TR-FRET ratio at 8 µM
PPARg SRC-2 ag: agonists of SRC-2 recruitment by human PPARgamma. P37231. PPARgamma LBD-SRC-2 recruitment, biochemical. activation, % at 8 µM. actives 0.34% (n = 200,000); in the data active = activation above about 22%;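 note: 0% = vehicle and 100% = reference agonist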
SRC2 TRFRET art: flags TR-FRET format artefacts in PPARgamma SRC-2 recruitment agonist screen; AID 1049; TR-FRET ratio at 8 µM; actives 0.4% (n = 200,000); TR-FRET artefact counter-screen; hits give high values
* = called active by the depositor. Most compounds without a hit are left out; they make up all but 0.9% or so of the library. Cut-off read from the data, not from the text of the source, unless noted: active = TR-FRET ratio above about 2000; inactive = the rest.

Screening Cc1ccc2nc3sc(C(=O)NCc4ccco4)c(N)c3cc2c1 returned PPARg SRC3 recr 18, PPARg SRC-1 ag 10, PPARg SRC-2 ag 15 and SRC2 TRFRET art 1592.
`CCO[C@@H]1OC(C(=O)N2CCN(Cc3ccc4c(c3)OCO4)CC2)=C[C@H](c2csc3ccccc23)[C@H]1CCCO` gave PPARg SRC3 recr 6, PPARg SRC-1 ag 9, SRC1 TRFRET art 2146, SRC3 TRFRET art 1578, PPARg SRC-2 ag 23* and SRC2 TRFRET art 1593.
For CN(C)S(=O)(=O)c1ccc(NC(=O)c2cc(-c3cccs3)nc3ccccc23)cc1 the results were PPARg SRC3 recr 15, PPARg SRC-1 ag 4, SRC1 TRFRET art 3250*, SRC3 TRFRET art 3343*, PPARg SRC-2 ag 2 and SRC2 TRFRET art 2669*.
For S=c1[nH]nc(-c2ccc(Cl)cc2)n1-c1ccc2c(c1)OCCO2 the results were PPARg SRC3 recr 13, PPARg SRC-1 ag 17, SRC1 TRFRET art 2170, SRC3 TRFRET art 1832, PPARg SRC-2 ag 21 and SRC2 TRFRET art 1817.
CCCc1cc(=O)oc2c(C)c(OS(C)(=O)=O)ccc12 was read as PPARg SRC3 recr -1, PPARg SRC-1 ag -4, PPARg SRC-2 ag 1 and SRC2 TRFRET art 1545.
For Cc1cc(NC(=O)CSc2ccc(-c3nc4cc(C)c(C)cc4[nH]3)cn2)no1 the results were PPARg SRC3 recr -16, PPARg SRC-1 ag 2, PPARg SRC-2 ag -9 and SRC2 TRFRET art 1545.
Screening CON(C)S(=O)(=O)c1ccc2c(c1)N(Cc1ccc(C)cc1)C(=O)C1CCCN21 (stereo unspecified) returned PPARg SRC3 recr 6, PPARg SRC-1 ag 1, SRC1 TRFRET art 2187, SRC3 TRFRET art 2052*, PPARg SRC-2 ag 5 and SRC2 TRFRET art 1753.
Screening COC(=O)Cn1c(=NC(=O)c2sc3ccccc3c2Cl)sc2cc(S(N)(=O)=O)ccc21 returned PPARg SRC3 recr 19, PPARg SRC-1 ag 14, SRC1 TRFRET art 2148, SRC3 TRFRET art 2165*, PPARg SRC-2 ag 17 and SRC2 TRFRET art 1991*.
Fc1ccccc1CSc1nc2ncc(Br)cc2[nH]1 was read as PPARg SRC3 recr 7, PPARg SRC-1 ag 3, PPARg SRC-2 ag 24* and SRC2 TRFRET art 1920.
For O=C(Nc1ccc(Cl)cc1)[C@@H]1[C@@H]2C(=O)N(c3ccc(Cl)cc3)C(=O)[C@@H]2[C@H]2C=CC=NN21 the results were PPARg SRC3 recr 0, PPARg SRC-1 ag 11, PPARg SRC-2 ag 3 and SRC2 TRFRET art 1433.
For CCOC(=O)c1c(NC(=O)Cc2cccs2)sc(C(=O)NC2CCCC2)c1C the results were PPARg SRC3 recr 35*, PPARg SRC-1 ag 1, PPARg SRC-2 ag 2 and SRC2 TRFRET art 1550.
For COc1ccc2nc(SCC(=O)N3CCN(c4ccc(F)cc4)CC3)c(C#N)cc2c1 the results were PPARg SRC3 recr 7, PPARg SRC-1 ag 12, PPARg SRC-2 ag 13 and SRC2 TRFRET art 2728*.
Screening NC(=S)NN=C1c2cc(S(=O)(=O)N3CCOCC3)ccc2-c2ccc(S(=O)(=O)N3CCOCC3)cc21 returned PPARg SRC3 recr 4, PPARg SRC-1 ag -2, SRC1 TRFRET art 2316*, SRC3 TRFRET art 1632, PPARg SRC-2 ag 6 and SRC2 TRFRET art 1605.
`CC(=O)Nc1ccc(Nc2nc(-c3ccccc3)nc3ccccc23)cc1` gave PPARg SRC3 recr -1, PPARg SRC-1 ag -1, SRC1 TRFRET art 1753, SRC3 TRFRET art 1577, PPARg SRC-2 ag -5 and SRC2 TRFRET art 1370.
Screening COc1cccc2cc(C(=O)OC3CCN(C)CC3)c(=O)oc12 returned PPARg SRC3 recr 3, PPARg SRC-1 ag -2, SRC1 TRFRET art 1850, SRC3 TRFRET art 1459, PPARg SRC-2 ag -2 and SRC2 TRFRET art 1437.
Clc1ccc(-c2ccnc(-n3cccc3)n2)s1 was read as PPARg SRC3 recr 6, PPARg SRC-1 ag 0, SRC1 TRFRET art 1910, SRC3 TRFRET art 1708, PPARg SRC-2 ag 7 and SRC2 TRFRET art 1522.
`Cc1cc(C(=O)CSc2nn3c(=O)c(C(C)(C)C)nnc3s2)c(C)n1-c1ccc(F)cc1` gave PPARg SRC3 recr 22, PPARg SRC-1 ag 9, PPARg SRC-2 ag 13 and SRC2 TRFRET art 2070*.
Screening Cc1c(NS(=O)(=O)c2ccc3c(c2)OCCO3)cccc1-c1nc2cccnc2s1 returned PPARg SRC3 recr 3, PPARg SRC-1 ag 10, PPARg SRC-2 ag -3 and SRC2 TRFRET art 1991*.
COc1ccc(C2CC(c3ccc4ccccc4c3)=NN2C(=O)CSc2ncccn2)cc1 (stereo unspecified) was read as PPARg SRC3 recr -4, PPARg SRC-1 ag 3, SRC1 TRFRET art 1782, SRC3 TRFRET art 2117*, PPARg SRC-2 ag 9 and SRC2 TRFRET art 1608.
Screening CCS(=O)(=O)N1CCN(c2nc(-c3ccccc3)cs2)CC1 returned PPARg SRC3 recr 10, PPARg SRC-1 ag 9, SRC1 TRFRET art 1774, SRC3 TRFRET art 2121*, PPARg SRC-2 ag 5 and SRC2 TRFRET art 1453.
`Cc1ccc[n+](C2C(c3ccc([N+](=O)[O-])cc3)C(C#N)=C([S-])NC2(O)C2CC2)c1` (stereo unspecified) gave PPARg SRC3 recr 1, PPARg SRC-1 ag 6, SRC1 TRFRET art 1755, SRC3 TRFRET art 1454, PPARg SRC-2 ag 4 and SRC2 TRFRET art 1527.
`CCCn1c(O)c(C=Nc2ccccc2)sc1=S` gave PPARg SRC3 recr -2, PPARg SRC-1 ag -4, SRC1 TRFRET art 1715, SRC3 TRFRET art 1466, PPARg SRC-2 ag -3 and SRC2 TRFRET art 1498.
`CCN(CC)S(=O)(=O)c1ccc(C(=O)N2CCN=C2SC)cc1` gave PPARg SRC3 recr 2, PPARg SRC-1 ag 6, SRC1 TRFRET art 1807, SRC3 TRFRET art 1558, PPARg SRC-2 ag 8 and SRC2 TRFRET art 1680.
COC(=O)CSc1nc2cc3c(cc2cc1C#N)OCO3 was read as PPARg SRC3 recr 18, PPARg SRC-1 ag 81*, PPARg SRC-2 ag 3 and SRC2 TRFRET art 1413.
N#Cc1cccc(NC(=O)CSc2ccc3c4c(cccc24)C(=O)c2ccccc2-3)c1 was read as PPARg SRC3 recr 19, PPARg SRC-1 ag 6, PPARg SRC-2 ag 6 and SRC2 TRFRET art 1641.
Screening CCN(CC)c1ccc(NC(=O)c2ccccc2F)cc1S(=O)(=O)Nc1ccccc1OC returned PPARg SRC3 recr 5, PPARg SRC-1 ag 0, SRC1 TRFRET art 1982, SRC3 TRFRET art 2056*, PPARg SRC-2 ag 4 and SRC2 TRFRET art 1726.
`C=CCn1c(SCc2ccc(C(=O)OC)cc2)nnc1-c1sc(N)nc1C` gave PPARg SRC3 recr 5, PPARg SRC-1 ag 12, SRC1 TRFRET art 1914, SRC3 TRFRET art 1516, PPARg SRC-2 ag 2 and SRC2 TRFRET art 1972*.
`CC(=O)Nc1c(O)nc(SCC(=O)Nc2ccc(C(C)=O)cc2)[nH]c1=O` gave PPARg SRC3 recr 26*, PPARg SRC-1 ag 5, PPARg SRC-2 ag 8 and SRC2 TRFRET art 1727.
COc1ccc(CCn2c(-c3ccco3)nc3nc4ccccc4nc32)cc1 was read as PPARg SRC3 recr 8, PPARg SRC-1 ag 5, PPARg SRC-2 ag 6 and SRC2 TRFRET art 1661.
